In ChEMBL document CHEMBL4513216, “Probing the Open Global Health Chemical Diversity Library for Multistage-Active Starting Points for Next-Generation Antimalarials” (ACS Infect Dis, 2020):
In all, about 69,000 compounds went through this assay and about 8,600 (12%) showed an effect of 50% or more. The entries come from a sample that favours strong results as a whole.

system: Plasmodium berghei; experiment: Screen against P. berghei liver stage (PbLuc), transformed with Luciferase, at 10uM; assay type: functional, HepG2; conditions: tested at 10 uM

SMILES	INHIBITION [%]
CSCC(=O)N1CCc2nc(C)nc(NCc3ccccc3)c2CC1	37.3
CN(C)S(=O)(=O)N1CCCC(c2nccn2Cc2cccnc2)C1 (stereo not given)	11.9
CC(=O)NCc1noc2c1CN(CCN1CCCC1)CC2	39.3
Cc1ccc2c(n1)N(Cc1csc(C)n1)CCN(C1CCOC1)C2 (stereo not given)	28.2
Cc1ccoc1C(=O)N1CCO[C@H]2[C@H](OCCN(C)C)CC[C@@H]21	22.4
CC1(C)Cc2ccccc2-c2nc(NCCO)[nH]c(=O)c21	-4.74
CCC(CC)(CNC(=O)OC(C)(C)C)NC(=O)C1CCCO1 (stereo not given)	56.6
COc1ccc(CN2CCC3(CCN(c4cccnc4)C3=O)C2)cc1 (stereo not given)	8.67
Cc1oncc1C(=O)N1CCC2(CCN(Cc3ccccn3)C2=O)C1 (stereo not given)	25.1
O=C(Cc1ccc(F)cc1)NCCNS(=O)(=O)C1CCCC1	54.9
Cn1ccnc1CNC(=O)Nc1ccc(OC2CCC2)c(F)c1	18
COc1ccc(C(=O)N2CCCC2c2cnn(C)c2)cn1 (stereo not given)	-11.9
O[C@H]1Cc2ccccc2[C@H]1Nc1ncccc1C(F)(F)F	56.3
Cc1nn(C)c(C)c1C1CCCN1C(=O)c1ccc2c(c1)OCCO2 (stereo not given)	-45.9
Cn1cc(CCNC(=O)NCc2nnc3n2CCC3)cn1	59.7
CNC(=O)[C@@H]1C[C@H](n2cc(-c3ccc(Cl)cc3)nn2)CN1	30.3
CN(C)C(=O)[C@H]1C[C@@H]2CCN(Cc3ccoc3)C[C@@H]2O1	34
O=C1CC(C2CCCCC2)c2c(n(C3CCCC3)[nH]c2=O)N1 (stereo not given)	43.4
CCc1cc(C(=O)N2CCC(O)(Cn3ccc4ccncc43)CC2)no1	-0.902
CC(C)CNC(=O)c1cn(-c2ccccn2)c(=O)c2ccccc12	13.9
CC(C)Sc1nnnn1C1CCCC1	66.9
O=C1CC2(CCCCN2C(=O)c2ccco2)CN1c1cccnc1 (stereo not given)	76.5
COCCN1CCN(C(=O)N2CCCC2)Cc2ccc(C)nc21	62.5
COCCN1C[C@@H]2CN(Cc3cccc(C)n3)C[C@@H]2C1=O	14.1
CC(NCCCc1cnn(C)c1)c1ccc(Cl)s1 (stereo not given)	51.7
CC(C)Oc1ncccc1CNC(=O)N1CCC1c1ccccc1 (stereo not given)	52
CCc1c(C)sc2ncnc(N3C[C@H](O)[C@@H](N4CCCC4)C3)c12	48.5

SMILES	INHIBITION [%]
CC(=O)c1cccc(NC(=O)c2cnc(N3CCN(C)CC3)nc2C)c1	7.83
CN(C)C(=O)N1CC[C@@H](c2ccc3ccccc3c2)[C@H](O)C1	2.18
Cc1cc(C(F)(F)F)nc(CCNc2nc(C)nc3sccc23)n1	43.2
Cc1cccc(N2CCN(CCC(=O)NCc3nnc[nH]3)CC2)c1	-10.6
CCc1nnsc1C(=O)N1CCOC(c2nc(C(C)C)n[nH]2)C1 (stereo not given)	-2.61
c1ccc2c(c1)CCN(c1nc(-c3ccncc3)nc3c1CCNC3)C2	58
O=C(Cc1ccc(F)cc1)NCCNCC1CNc2ccnn2C1 (stereo not given)	19.7
Clc1cccc(CNc2cnn(CCN3CCCCC3)c2)c1	21.2
CN(C(=O)c1cccnc1)C1CCCN(CCc2ccccc2)C1 (stereo not given)	42.2
CCn1cc(NC(=O)NCc2ccc(CN3CCOCC3)cc2)cn1	30.2
CCOCC(O)CN1CCN(C(=O)C2CCC2)CC1 (stereo not given)	-14.6
CN1C(=O)CC[C@@H]2[C@H]1CCN2S(=O)(=O)Cc1ccccc1	61.5
O=C(C1CCC2(CCN(CC3CCOCC3)CC2)O1)N1CCCC1 (stereo not given)	1.34
Cn1cc(-n2cc3nc(N4CCOCC4)[nH]cc-3c2=O)cn1	-38.7
Cc1ccc(CNCC2Cn3nncc3CO2)s1 (stereo not given)	54.8
CNC(=O)CC1CC2(CCN(c3ncccn3)CC2)c2ccccc21 (stereo not given)	55.6
Cc1cnc(NCC(C)(C)N2CCN(C)CC2)nc1	47.2
COc1ccc(NC(=O)N2CCN(c3ncccn3)CC2)cn1	-7.11
CCOc1ccccc1OC1CCN(C(=O)c2cnsn2)CC1	21.5
Cc1nn(C)c(C)c1S(=O)(=O)N(C)Cc1nn(C)c(Cl)c1Cl	54.5
O=C(c1scc2c1OCCO2)N1CCOC(Cc2ccc(F)cc2)C1 (stereo not given)	0.72
CC(C)Cc1nc(CN(C)c2cc(C(C)C)nc3ccnn23)no1	-30.6
CN(C)CC1(O)CCCN(Cc2ccccc2OCC(=O)N(C)C)C1 (stereo not given)	47.6
Fc1ccccc1Oc1nccnc1C1CCCN(C2CCOCC2)C1 (stereo not given)	-3.02
CCC(=O)N1CCCCC1c1nc(O)c2c(n1)CN(C(=O)C1CC1)CC2 (stereo not given)	34.65
CC(=O)N1CCC(n2nccc2-c2cnc(NCCO)nc2)CC1	33.7
COc1coc(C(=O)Nc2ccncc2)cc1=O	14.3

SMILES	INHIBITION [%]
CC(=O)N[C@@H]1CN(S(=O)(=O)Cc2ccccc2)C[C@H]1C(C)C	41.6
O=C1CCN(C(=O)c2csc(-c3ccc(C(F)(F)F)cc3)n2)CCN1	-1.26
CO[C@H]1CN(C(=O)c2nc(-c3ccccc3)[nH]c2C)CC[C@H]1N	5.78
CCOCCCNC(=O)NCc1c(C)nn(C)c1C	52.5
Fc1ccc(CNCc2nnc3n2CC(C(F)(F)F)CC3)cc1 (stereo not given)	63
CCc1ccc(C(=O)Nc2cc(N3CCNC3=O)ccc2Cl)o1	32.9
O=C(c1c[nH]cn1)N1CCC(F)(F)C2(CCN(c3cccc(F)c3)C2)C1 (stereo not given)	21.7
COCCOc1ccccc1CNCc1c(C)nn(C)c1N(C)C	-2.44
O=C(Cn1cc(-c2ccccc2)ncc1=O)Nc1ccncc1	0.547
CCN(C(=O)CCc1ccccc1)C1CC(=O)NC1=O (stereo not given)	9.4
Cn1c(-c2ccc(F)cc2)cn2cc(C(=O)N3CCC(N)C3)nc2c1=O (stereo not given)	24.4
CC(C)Cc1nc(OCC(N)=O)c(C#N)c2c1CCC2	16.6
Cc1noc([C@H]2COC[C@H]3CN(C(=O)Cc4cccc(F)c4)C[C@H]32)n1	38.5
COc1ccc(C2CCCN2c2ccnc(C)c2Cl)c(OC)c1 (stereo not given)	82.2
Cc1nc(COC[C@@H]2CC[C@H]3[C@H](CCN3c3ccccn3)O2)cs1	-106
CNC(=O)c1cc2c(nc1NCC(C)C)CCN(S(=O)(=O)N(C)C)CC2	-23.4
CN1CCN(CCCNCc2cc(O)c3cc(F)ccc3n2)CC1	65.6
Cc1c(S(=O)(=O)N2CCCC2c2nnc(-c3ccsc3)o2)cnn1C (stereo not given)	0.4
COc1ccc(CN2CCC3(CC2)NC(=O)CC3c2ccncc2)cc1 (stereo not given)	30.7
CCCc1nc(CN(CC)C(=O)c2ccc3[nH]cnc3c2)no1	30.1
COCCN1CC(C(=O)Nc2ccc3c(c2)CCC(=O)N3C)CC1=O (stereo not given)	-22.6
Cc1ncsc1C(=O)N(Cc1ccccc1)C1CC1	33.45
O=C1CCCN1CCC1CCCCN1C(=O)c1ccc(SCCO)cc1 (stereo not given)	58.2
CC(C(=O)Nc1ccnn1C(C)C)N1CCc2nn(C)c(=O)cc2C1 (stereo not given)	1.98
O=C(c1ccc(S(=O)(=O)NCc2ccon2)cc1)N1CCCCCC1	-6.21
CCc1cnc(CNC(=O)NCCCO)s1	-25.6
CCCC(O)CN1CCC(=O)N(CCOC)Cc2cc3c(cc21)OCO3 (stereo not given)	22.2

SMILES	INHIBITION [%]
Cc1ccc(C2CCCN2S(=O)(=O)N(C)Cc2nccn2C)o1 (stereo not given)	40.8
Cc1cc(S(=O)(=O)N2CCCc3cc(F)c(F)cc32)sc1C(=O)O	33.7
O=C(Nc1ccccc1)c1cc2n(n1)CCCN(C(=O)N1CCCC1)C2	35
CC(C)n1ccc(C(=O)OCC2CC(=O)N(Cc3ccccc3)C2)n1 (stereo not given)	1.74
O=C(N1CCOCC1)N1CCc2ncc(CN3CCCCC3)n2CC1	15.9
CS(=O)(=O)NCc1nnc2n1CCN(Cc1ccc(F)cc1)C2	15.9
Cc1ccc(C(=O)NCCC(C)C)cc1NS(C)(=O)=O	18.6
CN(Cc1ccccc1)C(=O)CSc1ccc2c(c1)OCCO2	73.1
COc1ccc(F)c(-c2cc(NCCO)nc(N)n2)c1	-76.6
CN(C)CCCN(C)c1nccc(N2CCN[C@H]3CS(=O)(=O)C[C@H]32)n1	59.3
CCOc1ncccc1NC(=O)c1ccc(C(C)=O)s1	7.24
CCc1cc(CNC(=O)N2CCN(c3nc(C)c(C)s3)CC2)on1	32.4
Cc1noc(C2CCC3(CCN(C(=O)c4ccn(C)n4)CC3)O2)n1 (stereo not given)	-0.371
Cc1cc(C)n(Cc2ccc(C(=O)N3CCOCC3(C)C)cc2)n1	27.9
CCC(=O)N1CCN(Cc2cc(-c3ccncc3)nn2C)CC1	19.3
COCCN1CCO[C@H]2[C@H](OCc3cccc(C)n3)CC[C@@H]21	-8.25
Cc1cnn(C2CN(c3nc(-c4ccncc4)nc4c3CCC4)C2)c1	44.3
O=C(NCCc1ccccc1)NCCN1CCC(c2cccs2)CC1	38
CC(C)N(CC(C)(C)O)C(=O)NC1CC1	23.5
CCn1nc(C)cc1C(=O)NCc1noc(C(C)(C)C)n1	27.5
c1ccc(COCC2CN(Cc3ccsc3)Cc3nccn3C2)nc1 (stereo not given)	76.5
CCN(Cc1ccncc1)C(=O)CCn1c(C)cc2ccccc21	14.9
CC1CCC(NCCNC(=O)c2cccs2)CC1 (stereo not given)	5.11
CCCOC1CCCN(C(=O)c2cc(CN(CC)CC)c(CC)o2)C1 (stereo not given)	18.5
